Most compounds without a hit are left out; they make up all but 12% or so of the library.
Lmaj promast = Leishmania major promastigote growth inhibition | AID 1063 | hit rate 9% among 200,000 | inhibition, % at 10 µM | Leishmania major promastigotes, resazurin fluorescence viability; in the data active = inhibition above about 50%;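 also: promastigotes grown with compound for 44 hours at 28 °C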
Arbovirus anti = antivirals against arbovirus infection; arbovirus infection cell-based antiviral screen; inhibition, % at 10 µM; hit rate 0.37% among 200,000; AID 1251; in the data active = inhibition above about 30%
WT yeast gro inh = growth inhibition of WT yeast, mitochondrial fusion screen; mitochondrial fusion phenotypic screen, WT strain; inhibition, % at 10 µM; hit rate 2.1% among 190,000; in the data active = inhibition above about 58%; tested in S. cerevisiae
CHOP inhibitor = inhibitors of CHOP induction in ER stress response. CHO-K1 CHOP-promoter luciferase, tunicamycin-induced, 15-18 h. inhibition, % at 10 µM. hit rate 3.8% among 220,000;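 active = compounds that reduced the stress-induced luciferase reporter signal by more than about 70% of percent inhibition, limit read from the data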
Of the large screens only hits and unclear results are named; the others gave an inactive call.

C/C(=N/NC(=O)c1cnccn1)c1cccs1	none
O=C(c1ccccc1F)N1CCN(c2ccc([N+](=O)[O-])c3ncccc23)CC1	none
Cc1nnn(C23CC4CC(CC(CC(=O)Nc5ccc(C)c(Cl)c5)(C4)C2)C3)n1	Lmaj promast 95
CC(C)NS(=O)(=O)c1ccc2c(c1)NCC2	none
Cc1[nH]c2ccccc2c1/C=C/c1nc2ccccc2c(=O)[nH]1	CHOP inhibitor 76 (no result: Lmaj promast, Arbovirus anti, WT yeast gro inh)
COc1ccc2c(=O)cc(-c3ccccc3F)oc2c1	none (no result: Lmaj promast, Arbovirus anti, WT yeast gro inh)
CC(C)c1cccc(C(C)C)c1OCCCCN1CCCC1	Lmaj promast 92
CC(C)N=c1scc(-c2cccs2)n1/N=C/c1ccc(O)c(O)c1O	WT yeast gro inh 82, CHOP inhibitor 106
C/C(=N\Nc1ccc(C(=O)O)cc1)c1ccc2c(c1)Nc1ccccc1S2	none (no result: Lmaj promast, Arbovirus anti, WT yeast gro inh)
CCc1nnc(NC(=O)c2cc(-c3ccncc3)nc3ccccc23)s1	none (no result: Lmaj promast, Arbovirus anti, WT yeast gro inh)
CC1CCN(C(=O)c2ccc(N(C)S(C)(=O)=O)cc2)CC1	none
Cc1cc(C)c(S(C)(=O)=O)c(Oc2cccc(C(F)(F)F)c2)n1	none
COC(=O)c1ccc(C2NC(=S)N(c3ccccc3)C(C)=C2C(=O)Nc2ccccc2OC)cc1 (configuration not stated)	Lmaj promast 72
Cc1cc(C(=O)CN2C(=O)NC(c3ccccc3)(c3ccccc3)C2=O)c(C)n1Cc1ccco1	Lmaj promast 52
CCc1c(C)[nH]c(C(=O)OCc2ccccc2)c1C	CHOP inhibitor 79
COc1ccc(NS(=O)(=O)c2ccc(NC(C)=O)cc2)c(OC)c1	none
O=C(NCc1ccc(Cl)cc1)c1cccc(NC(=O)c2ccccc2)c1	Lmaj promast 55
CC1=C(C(=O)OCCOC(C)C)C(c2cc3c(cc2Br)OCO3)CC(=O)N1 (configuration not stated)	Lmaj promast 98
CCN(C(=O)COC(=O)CNS(=O)(=O)c1ccccc1)c1ccccc1	none
Cc1nc(N2CCC(C)CC2)c2c(C)c(C(=O)Nc3ccc(C)c(F)c3)sc2n1	CHOP inhibitor 71
OC(COc1ccc(CNCCc2ccc(C(F)(F)F)cc2)cc1)CN1CCCCC1 (configuration not stated)	Lmaj promast 100
S=C(NCc1ccccc1)N1CCN(c2cccc(Cl)c2)CC1	WT yeast gro inh 70
COc1ccccc1Cn1c(=S)[nH]c2cc(C(=O)NCC3CCCO3)ccc2c1=O (configuration not stated)	none
COc1ccc(-c2[nH]c(-c3cccc(OC)c3)nc2SCC(=O)NC2CCCC2)cc1	Lmaj promast 58
CS(=O)(=O)N(CCc1ccccc1)CC(=O)N1CCN(Cc2ccc3c(c2)OCO3)CC1	none
COc1cccc(-c2nc(Oc3cccc(C)c3C)c3ccccc3n2)c1O	CHOP inhibitor 82.4
c1ccc(CNc2ncnc3c2cnn3Cc2ccccc2)cc1	none
O=C(NC(=S)Nc1nc2c(s1)CCCC2)c1ccc(C(=O)c2ccccc2)cc1	Lmaj promast 75.8
COC(=O)c1ccc(CNC(=O)COC(=O)c2ccc(N(C)C)cc2)cc1	none
Cc1ccc(S(=O)(=O)Nc2ccc3c(c2)nc2n3CCN(Cc3ccccc3)C2)cc1	Lmaj promast 99
Cc1nn(-c2ccccc2)c2[nH]c(=O)c(CNCc3ccc4c(c3)OCO4)cc12	none
O=C(CN1CCOc2ccccc21)NC1CCCCCCC1	none (no result: CHOP inhibitor)
C1CN(CC23CC4CC(CC(C4)C2)C3)CCO1	Lmaj promast 81
Cc1ccc(OCC(=O)N(Cc2ccccc2)C(C)C)c([N+](=O)[O-])n1	none
CC1(C)CC(=O)C=C(NCc2ccccc2)C1	none
COc1cc(OC)c(C2C(C#N)=C(C)NC(C)=C2C#N)c(C(=O)O)c1	none (no result: Lmaj promast, Arbovirus anti, WT yeast gro inh)
COc1ccc(CNc2nc3ccccc3n2CCN2CCCCC2)cc1	none
COc1ccc(CC(=O)Nc2ccc(-c3nnc(-c4ccccc4)o3)cc2)cc1OC	CHOP inhibitor 74.1
O=C(CN1CCCCC1)Nc1ccc(NC(=O)c2ccc(Cl)cc2)cc1Cl	CHOP inhibitor 84.7
CC(C)(C)n1nnnc1C(c1ccc(C(F)(F)F)cc1)N(Cc1ccccc1)Cc1ccco1 (configuration not stated)	none
CCNc1nc(NC(C)C)nc(N(C#N)CCOc2ccc(Cl)cc2Cl)n1	Lmaj promast 97, WT yeast gro inh 80, CHOP inhibitor 76
CCC(=O)Nc1ccc(C(=O)OCc2ccc(Cl)c(Cl)c2)cc1	Lmaj promast 65, CHOP inhibitor 89
Cc1ccc(C(=O)Nc2ccc(C)c(S(=O)(=O)Nc3ccccc3Cl)c2)s1	Lmaj promast 84.2, WT yeast gro inh 70.0
NNC(=O)C(Cc1c[nH]c2ccccc12)NC(=O)c1ccccc1 (configuration not stated)	none (no result: Lmaj promast, Arbovirus anti, WT yeast gro inh)
COC(=O)c1c(-c2cc(OC)c(OC)c(OC)c2)c2ccc(OCc3ccccn3)cc2c(=O)n1-c1ccc(N)cc1	none (no result: Lmaj promast, Arbovirus anti, WT yeast gro inh)
O=C1CC(C(=O)O)S/C(=N\NC(=O)c2ccc(F)cc2)N1 (configuration not stated)	Lmaj promast 73
Cc1ccn2c(c1)nc(=S)n2C(=O)c1ccco1	none
CC(C)NC(=O)CN(c1cccc([N+](=O)[O-])c1)S(=O)(=O)c1ccccc1	none
CCOC(=O)CSc1ccc(-c2nc3ccccc3[nH]2)cn1	none
N#Cc1c(NC(NC(=O)c2ccco2)C(=O)c2ccccc2)sc2c1CCCC2 (configuration not stated)	WT yeast gro inh 62
Cc1cccc(NC(=S)NC(C)CCc2ccccc2)c1 (configuration not stated)	Lmaj promast 78, WT yeast gro inh 74
Cc1nc2scc(-c3ccccc3)c2c(=O)n1N=C1C=CC(=O)C=C1	CHOP inhibitor 110
CCc1c(C(=O)OCc2ccccc2)[nH]c(C)c1C	none (no result: Lmaj promast, Arbovirus anti, WT yeast gro inh)
CCC(c1nnnn1Cc1cccs1)N1CCN(c2nc3ccccc3s2)CC1 (configuration not stated)	none
Cc1cc(N(CC(=O)NC(C)C)S(C)(=O)=O)ccc1Br	none
Cc1cc(C)c(O)c(-c2cc(C(=O)Nc3c(C)n(C)n(-c4ccccc4)c3=O)[nH]n2)c1	none (no result: Lmaj promast, Arbovirus anti, WT yeast gro inh)
Cc1nc2c(c(=O)n1CCC1=CCCCC1)c1nc3ccccc3nc1n2/N=C/c1ccccc1	none
CCCOc1ccc(OCCNC2CCCC2)cc1	Lmaj promast 94
OC(CNCC1CCCO1)Cn1c2ccc(Cl)cc2c2cc(Cl)ccc21 (configuration not stated)	Lmaj promast 100, CHOP inhibitor 94
CCOC(=O)N1CCC(N2Cc3cccc(C(=O)N4CCN(c5cccc(Cl)c5)CC4)c3C2=O)CC1	none
CCn1c(CCCOc2ccc(Cl)cc2Cl)nnc1SCC(=O)Nc1cc(F)ccc1C	WT yeast gro inh 79.0, CHOP inhibitor 84.0
COC(=O)c1ccc(Nc2c([N+](=O)[O-])c(=O)oc3ccccc23)cc1	none (no result: Lmaj promast, Arbovirus anti, WT yeast gro inh)
COc1cccc(C(=O)NCCN2CCN(c3ccc(Cl)cc3)CC2)c1	none (no result: Lmaj promast, Arbovirus anti, WT yeast gro inh)
C=CCNC(=O)/C(C#N)=C\c1cc(Cl)c(O)c(OCC)c1	none
c1ccc(Cc2noc(CN3CCN(C4CCc5ccccc5C4)CC3)n2)cc1 (configuration not stated)	Lmaj promast 87.2
CCCCn1c(NCc2ccccc2O)nc2ccccc21	none
O=C1CSC(=Nc2ccc(Cl)cc2)N1Cc1cccnc1	none (no result: Lmaj promast, Arbovirus anti, WT yeast gro inh)
CC(=O)c1ccc(N2CCN(C(=O)Nc3ccc(C(C)C)cc3)CC2)cc1	Lmaj promast 65
Cc1ccccc1-n1nc(C)c2cc(C(=O)N3CCN(S(=O)(=O)c4ccc(F)cc4)CC3)sc21	Lmaj promast 52.5

Source: PubChem
